PubChem BioAssay (EPA / NIEHS)
Records with an inconclusive call do not appear. Calls of active or inactive are those of the source. The calls were made as follows: active = hit-call score of the fitted dose curve at least 0.9, where 1 is the maximum; inconclusive = response in the unintended direction; inactive = score below 0.9.

Experiment: CCTE_Harrill_HTTr_CellCount_MCF7: CCTE's Cell Proliferation Assessment for the High-Throughput Transcriptomics (HTTr) Platform, Harrill Lab (AID 2284012);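 also: cells exposed to compound for six hours; intended direction is loss of nuclei count meaning fewer cells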
Excerpt: This is a cell-based assay that evaluates cell viability and cell growth using high content imaging to count the number of Hoechst-labeled nuclei that are present in an assay well in 384-well format.This is a cell-based assay that evaluates cell viability and cell growth in MCF-7 cells. This was part of a full screening experiment. High content imaging is used to count the number of Hoechst-labeled nuclei that are present in an assay well in 384-well format.The assay component endpoint CCTE_Harrill_HTTr_CellCount_MCF7 was analyzed with bidirectional fitting relation to DMSO as the negative control and baseline of activity. Using a type of viability reporter, loss-of-signal activity can be used to understand changes in cell count. To generalize the intended target to other relatable targets, this assay endpoint is annotated to cell cycle, where the subfamily is cell count.
Chemicals were tested in MCF7 cells in an eight point dilution series with a six hour exposure duration.
In the case of `COC(=O)c1ccccc1C(=O)O`, the outcome is reported as “inactive”.
For `N#CSCSc1nc2ccccc2s1`, the outcome was “inactive”.
In the case of `CC(C)(C)[C@@H](O)[C@@H](Cc1ccc(Cl)cc1)n1cncn1`, the outcome is reported as “inactive”.
With `S=C(S)NCCNC(=S)S.[Mn+2].[S-]C([S-])=NCCN=C([S-])[S-].[Zn+2]` the outcome was “inactive”.
In the case of `CC(C)CCCCCCc1ccc(O)cc1`, the outcome is reported as “inactive”.
For `CC(=O)S[C@@H]1CC2=CC(=O)CC[C@]2(C)[C@H]2CC[C@@]3(C)[C@@H](CC[C@@]34CCC(=O)O4)[C@H]12`, the outcome was “inactive”.
With `CCCN(CCC)C(=O)SCC` the outcome was “inactive”.
In the case of `S=C([S-])NCCNC(=S)[S-].[Mn+2]`, the outcome is reported as “inactive”.
With `CCCCCOC(=O)COc1cc(N2C(=O)C3=C(CCCC3)C2=O)c(F)cc1Cl` the outcome was “inactive”.
In the case of `CCOC(=O)c1ccc(O)cc1`, the outcome is reported as “inactive”.
With `C[C@]12C[C@H](O)[C@H]3[C@@H](CCC4=CC(=O)CC[C@@]43C)[C@@H]1CC[C@@H]2C(=O)CO` the outcome was “inactive”.
With `O=C(O)C1(C(=O)Nc2ccc(Cl)cc2Cl)CC1` the outcome was “inactive”.
With `CCN(CC)C(=O)c1cccc(C)c1` the outcome was “inactive”.
In the case of `CCCCOC(=O)[C@@H](C)Oc1ccc(Oc2ccc(C(F)(F)F)cn2)cc1`, the outcome is reported as “inactive”.
With `C#C[C@]1(O)CC[C@H]2[C@@H]3CCC4=CC(=O)CC[C@@H]4[C@H]3CC[C@@]21CC` the outcome was “inactive”.
With `Oc1ccc(C(c2ccc(O)cc2)C(Cl)(Cl)Cl)cc1` the outcome was “inactive”.
With `c1ccc2[nH]c(-c3cscn3)nc2c1` the outcome was “inactive”.
In the case of `CCCN(CCC)c1c([N+](=O)[O-])cc(C(F)(F)F)c(N)c1[N+](=O)[O-]`, the outcome is reported as “inactive”.
In the case of `CCCOC(=O)c1ccc(C(=O)OCCC)nc1`, the outcome is reported as “inactive”.
For `Cc1nn(C)c(Oc2ccccc2)c1C=NOCc1ccc(C(=O)OC(C)(C)C)cc1`, the outcome was “inactive”.
In the case of `C=CCOC(Cn1ccnc1)c1ccc(Cl)cc1Cl` (configuration not stated), the outcome is reported as “inactive”.
With `CC(C)(c1ccc(O)cc1)c1ccc(O)cc1` the outcome was “inactive”.
In the case of `CN(C)C(=O)Nc1ccc(Cl)c(Cl)c1`, the outcome is reported as “inactive”.
In the case of `CC(=O)[C@H]1CC[C@H]2[C@@H]3CCC4=CC(=O)CC[C@]4(C)[C@H]3CC[C@]12C`, the outcome is reported as “inactive”.
With `CCOC(=O)COc1cc(-n2ncc(C(F)(F)F)c(C)c2=O)c(F)cc1Cl` the outcome was “inactive”.
With `O=C(O)c1ccccc1` the outcome was “inactive”.
For `OB(O)O`, the outcome was “inactive”.
